Laboratory results from ChEMBL document CHEMBL1961873, “Compounds: GSK PKIS; Assays: Nanosyn kinase panel” (2012).

target: T1, Tyrosine-protein kinase ITK/TSK (Homo sapiens) (UniProt Q08881); conditions: at 0.1 µM
T1 sequence (whole entry): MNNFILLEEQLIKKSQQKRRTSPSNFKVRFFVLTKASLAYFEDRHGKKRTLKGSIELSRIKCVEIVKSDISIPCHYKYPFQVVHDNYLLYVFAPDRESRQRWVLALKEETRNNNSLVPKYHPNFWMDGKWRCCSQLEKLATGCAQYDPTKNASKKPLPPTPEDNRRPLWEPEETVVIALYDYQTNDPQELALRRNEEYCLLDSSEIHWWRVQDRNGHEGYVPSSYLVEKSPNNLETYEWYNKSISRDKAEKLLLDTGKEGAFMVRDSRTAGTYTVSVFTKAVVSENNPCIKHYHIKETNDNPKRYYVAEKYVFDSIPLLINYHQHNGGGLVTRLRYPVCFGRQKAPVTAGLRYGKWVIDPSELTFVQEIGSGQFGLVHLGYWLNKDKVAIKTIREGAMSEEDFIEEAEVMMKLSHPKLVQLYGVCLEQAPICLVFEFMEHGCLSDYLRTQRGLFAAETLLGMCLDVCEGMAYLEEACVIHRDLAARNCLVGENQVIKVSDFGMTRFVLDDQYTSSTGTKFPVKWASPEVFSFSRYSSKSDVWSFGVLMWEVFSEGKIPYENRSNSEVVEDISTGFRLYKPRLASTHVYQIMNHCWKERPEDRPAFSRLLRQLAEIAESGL
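Also: mean percent inhibition of ITK from the GSK PKIS screen.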

SMILES	inhibition
CCN1CCC(CC(=O)Nc2n[nH]c3nnc(-c4cccc(F)c4F)cc23)CC1	-1.01%
COc1cccc(-c2c[nH]c3c(N/N=C/c4ccncc4)ncnc23)c1	1.15%
NC(=O)c1sc(-n2cnc3ccc(C(F)(F)F)cc32)cc1OCc1ccccc1Br	1.03%
CC(C)COC(=O)c1ccc2c(c1)/C(=C/Nc1ccc(S(N)(=O)=O)cc1)C(=O)N2	0.34%
CCn1c(-c2nonc2N)nc2cnc(Oc3cccc(NC(=O)c4ccc(N(C)C)cc4)c3)cc21	0.98%
Fc1cccc(COc2ccc(Nc3ncnc4sc(-c5ccco5)cc34)cc2Cl)c1	0.55%
CC(=O)NCc1cccc(C#Cc2cncnc2Nc2ccc(OCc3cccc(F)c3)c(Cl)c2)c1	0.36%
CS(=O)(=O)CCNCc1coc(-c2ccc3ncnc(Nc4ccc(OCc5ccccc5)cc4)c3c2)c1	0.65%
Cc1ccc2c(-c3ccnc(Nc4ccccc4)n3)c(-c3ccc(F)cc3)nn2n1	1.54%
O=S(=O)(CCNCc1ccc(-c2ccc3ncnc(Nc4ccc(OCc5cccc(F)c5)c(Cl)c4)c3c2)o1)c1ccccc1	0.82%
CCNC(=O)O[C@H]1CN[C@H](C#Cc2cc3ncnc(Nc4ccc(OCc5cccc(F)c5)c(Cl)c4)c3s2)C1	1.32%
c1ccc(COc2ccc(Nc3ncnc4ccc(-c5ccco5)cc34)cc2)cc1	-0.91%
COC(=O)c1sc(-n2cnc3cc(OC)c(OC)cc32)cc1OCc1ccccc1C(F)(F)F	1.1%
Cc1cccc2c1NC(=O)/C2=N\Nc1ccc(S(N)(=O)=O)cc1	1.75%
CC(=O)Nc1cccc(C#Cc2cncnc2Nc2ccc(OCc3cccc(F)c3)c(Cl)c2)c1	1.8%
CCn1c(-c2nonc2N)nc2ccccc21	1.11%
